In the library only some 6.7% were active in any assay of this set; here they are far more common.
KB-V1 MDR tox: KB-V1 MDR subline cytotoxicity. 3.4% of 400,000 active. KB-V1 MDR cells viability, CellTiter-Glo, 72 h. AID 1347076. Potency, µM (titrated, usually from 46.1 µM), actives largely listed as cytotoxic; note: % is set by controls: 0 for no effect and ±100 for the full control effect; nearly all actives have a fitted effect of over 60% in size
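Cells of the MDR subline KB-V1 are plated, dosed with compound at multiple concentrations, and incubated 72 h at 37 degrees C; CellTiter-Glo is then added and luminescence read after 10 min.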
KB-3-1 cytotox: KB-3-1 parental cell cytotoxicity. KB-3-1 viability, CellTiter-Glo ATP luminescence, 72 h. Potency, µM (top dose mostly 46.1 µM), most hits filed as cytotoxic. 1.4% of 400,000 active; note: % is set by controls: 0 for no effect and ±100 for the full control effect; nearly all actives have a fitted effect of over 60% in size
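Viability of parental KB-3-1 cells, measured by CellTiter-Glo luminescence, followed a 72 h incubation at 37 °C with pinned compounds in phenol-red-free DMEM containing 10% FBS.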
PINK1 modulator: modulators of PINK1 expression; AID 624263; Potency, µM (doses to about 76.6 µM), for the others: at the top dose activation (PINK1 increase), usual class: activators; PINK1 immunofluorescence, high-content cytometry, 24 h; 0.2% of 410,000 active; active = well fitted activation curve with a large enough effect; inconclusive = small, poorly fitted or top-dose-only effect; cell line not stated here; note: % of control where 0% means no effect; nearly all actives have a fitted effect of over 65% in size
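PINK1 protein level read as immunofluorescence by microplate cytometer in a fixed, stained stable cell line after 24 h exposure to five compound concentrations, with CCCP as control.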
MCF10A rereplic: induces DNA re-replication in MCF 10a normal breast cells; MCF 10A DNA re-replication, Hoechst nuclear intensity, 48 h; Potency, µM (series often up to 46.1 µM), inactives show at the highest dose activity, positive = re-replication, hits mostly activators; 2.9% of 350,000 active; AID 624296; note: % of control where 0% means no effect; nearly all actives have a fitted effect of over 50% in size
SW480 rereplic: induces DNA re-replication in SW480 colon adenocarcinoma cells | SW480 DNA re-replication, Hoechst DNA content imaging, 48 h | Potency, µM (highest dose often 46.1 µM), inactives show at the top dose re-replication activation, hits mostly activators | 1.8% of 340,000 active | AID 624297; note: % of control where 0% means no effect; nearly all actives have a fitted effect of over 55% in size
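Image-based read-out: total Hoechst fluorescence of nuclei (405 nm excitation, 500-530 nm emission), with hits raising the fraction of high-intensity nuclei. SW480 colon cells incubated 48 hr with compounds at 37 C.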
* = called active by the depositor; i = inactive; ? = inconclusive; . = no result given; [ ] = remark or other dose. Unless noted, calls come from the whole dose curve; as a rule, active = well fitted curve in the direction sought with a large enough effect; inconclusive = small, poorly fitted or top-dose-only effect, or another doubt; inactive = no such curve, though single readings can be large; an effect the other way counts as inactive or inconclusive. Potency is the fitted concentration of half-maximal effect.

SMILES	KB-V1 MDR tox	KB-3-1 cytotox	PINK1 modulator	MCF10A rereplic	SW480 rereplic
CCOC(=O)Cc1csc(NC(=O)c2ccc(Br)cc2)n1	i	i	2%	3%	-13%
Cc1ccc(N2C(=O)C3C4C=CC(CNC(=S)N5CCN(c6cccc(C)c6)C(C)C5)(O4)C3C2=O)cc1 (centres undefined)	?	?	15%	21µM*	10µM*
CCOc1ccc(NC(=O)/C(C#N)=C/c2cn(CC(=O)O)c3ccccc23)cc1	i	i	1%	?	-3%
Cn1c(=O)c2c(n3cnnc13)-c1ccccc1CC21CCCC1	23µM*	i	-5%[38.3 µM]	-4%	-3%
CCOC(=O)c1c(N)n(-c2ccc(N)cc2)c2nc3ccccc3nc12	i	i	2%	-7%	-325%
CCc1oc2ccccc2c1C(=O)c1cc(I)c(O)c(I)c1	.	.	.	3.8µM*	8%
C=CCC[C@@H](Cc1ccc(F)cc1)C(=O)OC[C@H](Cc1c[nH]c2ccccc12)NC(=O)[C@@H](CC=C)CC(=O)N[C@@H](CO)Cc1ccccc1	?	i	1%	?	?
Cc1ccc(-n2cc(CNCCCn3ccnc3C)c(-c3ccc(F)cc3)n2)cc1	21µM*	?	-1%	?	?
O=C(O)c1cc(/C=C/C(=O)c2cc(F)ccc2O)c2c(c1)COCO2	i	i	1%	3%	-3%
COC(=O)c1cc(NC(=O)[C@H](CCS(C)(=O)=O)N2Cc3ccccc3C2=O)cc(C(=O)OC)c1	i	i	2%	.	.
N#CC1=C(N)NC(SCc2ccc(F)cc2)=C(C#N)C12CCCCC2	?	23µM*	?	8.2µM*	?
Cc1cc(N2C(=O)C(O)=C(C(=O)c3ccc(C)o3)C2c2cccc(Cl)c2)no1 (centres undefined)	?	?	2%	.	.
Cc1nn(Cc2ccc(F)cc2)c(C)c1NC(=O)c1cnn2c1NC(c1ccccc1)CC2C(F)(F)F (centres undefined)	i	i	-3%[38.3 µM]	-2%	0%
O=C1c2ccccc2C(=O)N1OS(=O)(=O)c1ccc(F)cc1	i	i	4%	4%	3%
Cc1ccc(CNc2nc(CN3CCSCC3)nc3ccccc23)o1	.	.	0%	.	.
O=C1Oc2ccccc2C(=O)C1C(CC(O)c1ccc(-c2ccc(Br)cc2)cc1)c1ccccc1 (centres undefined)	.	.	.	30µM*	-3%
CCCNC(=O)C(=O)Nc1ccc2c(c1)N(S(=O)(=O)c1cccs1)CCC2	?	?	4%	15µM*	18µM*
Nc1ncnc(Sc2ncccn2)c1[N+](=O)[O-]	?	3.7µM*	4%	?	?
O=C(/C=C/c1ccc(Cl)cc1Cl)N1CCN(c2ccc([N+](=O)[O-])c(N3CCOCC3)c2)CC1	?	i	2%	-49%	-1%
O=c1c2ccccc2nc(/C=C/c2cccc3ccccc23)n1-c1ccc(F)cc1F	i	i	0%	.	.
COc1ccccc1C(=O)NC(=O)COC(=O)CCS(=O)(=O)c1ccc(C)cc1	i	i	1%	15%	-2%
CC(=O)c1c(C)[nH]c(C(=O)OCC(=O)NCc2cccs2)c1C	13µM*	?	2%	7%	-6%
CCOCCCn1c(=NC(C)=O)c(C#N)cc2c(=O)n3cccc(C)c3nc21	?	i	-1%	?	13µM*
COCCCn1c(=O)/c(=C\c2ccccc2OC(F)F)s/c1=C(/C#N)C(N)=O	i	i	35µM*	?	?
CCc1nc2c(OCc3cccc(Cl)c3)cccn2c1N(C)C(=O)CC(C)C	i	i	1%	.	.
SMILES	KB-V1 MDR tox	KB-3-1 cytotox	PINK1 modulator	MCF10A rereplic	SW480 rereplic
O=C(Nc1ncc(Cc2ccc(SC(F)F)cc2)s1)c1ccccc1	2.1µM*	1.5µM*	11%	?	6.5µM*
CC1CCN(C(=O)CSc2nc3ccccc3c(=O)n2Cc2ccc3c(c2)OCO3)CC1	4.6µM*	?	1%[38.3 µM]	?	19%
CCCS(=O)(=O)Nc1cccc(-c2ccc3nnc(C)n3n2)c1	i	i	2%	-4%	18µM*
N#Cc1nc(COc2ccc(-c3ccccc3)cc2)oc1NCCCN1CCOCC1	i	?	0%	11µM*	?
Cc1ccccc1-c1nnc(SCC(=O)NC2CCCCC2)o1	i	i	0%	-3%	3%
COc1cc(NC(=O)CCCN2C(=O)CCn3nc(-c4cn(C)c5ccccc45)cc32)cc(OC)c1	i	i	3%	.	.

Screening results from PubChem BioAssay.
